Sampled rows, rich in hits. Any-hit rate of the full collection: about 19%.
IL-1B inflam inh: inflammasome signaling inhibition, IL-1 beta readout. activity change, % at 57.5 µM. actives 4.7% (n = 360,000). AID 743279. THP-1 LPS/ATP IL-1B secretion, AlphaLISA, 16 h; stronger effect = lower value; in the data active = activity change below about -50%; inconclusive = mostly about -30% to -49%
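Secreted IL-1B measured by AlphaLISA bead assay after 16 h compound exposure of THP-1 cells; compounds (final up to 57.5 uM) added 1 h before LPS (250 ng/mL) and ATP (1.25 mM) stimulation; lower signal means less secretion.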
HepG2 tox: HepG2 cytotoxicity, counter-screen for TGF-b inhibitors; HepG2 CAGA-GFP viability, ATP luminescence, 18 h; Potency, µM (series often up to 46.1 µM), actives largely listed as cytotoxic; actives 0.76% (n = 410,000); AID 588856
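HepG2 CAGA-GFP cells (1000/well, DMEM with 1% FBS) received compound, then TGF-beta at 500 pg/mL final, and were incubated 18 hours at 37 degrees C. Viability was read by CellTiter-Glo luminescence. Media-only wells were set as complete cell-killing and DMSO as no toxicity.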
DT40 TDP1 CPT: DT40-hTDP1 cell growth loss with CPT. chicken DT40 Tdp1-/-;hTDP1 cells + 20 nM CPT, ATP luminescence, 48 h. Potency, µM (highest dose often 46.2 µM), hits mostly inhibitors. actives 12% (n = 420,000). AID 686979; also: nearly all actives have a fitted effect of over 55% in size
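Chicken DT40 Tdp1-/- cells complemented with human TDP1, 400 cells/well, exposed to compounds plus 20 nM camptothecin for at least 48 h at 37 C; viability read as ATP content by CellTiter-Glo luminescence.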
ASM inhibitor: human S-ASM enzyme inhibition; placental ASM, HMU-PC fluorogenic substrate, 60 min; Potency, µM (titrated, usually from 57.5 µM), hits mostly inhibitors; actives 0.006% (n = 340,000)
Target sequence (P17405 47-631 limits assumed): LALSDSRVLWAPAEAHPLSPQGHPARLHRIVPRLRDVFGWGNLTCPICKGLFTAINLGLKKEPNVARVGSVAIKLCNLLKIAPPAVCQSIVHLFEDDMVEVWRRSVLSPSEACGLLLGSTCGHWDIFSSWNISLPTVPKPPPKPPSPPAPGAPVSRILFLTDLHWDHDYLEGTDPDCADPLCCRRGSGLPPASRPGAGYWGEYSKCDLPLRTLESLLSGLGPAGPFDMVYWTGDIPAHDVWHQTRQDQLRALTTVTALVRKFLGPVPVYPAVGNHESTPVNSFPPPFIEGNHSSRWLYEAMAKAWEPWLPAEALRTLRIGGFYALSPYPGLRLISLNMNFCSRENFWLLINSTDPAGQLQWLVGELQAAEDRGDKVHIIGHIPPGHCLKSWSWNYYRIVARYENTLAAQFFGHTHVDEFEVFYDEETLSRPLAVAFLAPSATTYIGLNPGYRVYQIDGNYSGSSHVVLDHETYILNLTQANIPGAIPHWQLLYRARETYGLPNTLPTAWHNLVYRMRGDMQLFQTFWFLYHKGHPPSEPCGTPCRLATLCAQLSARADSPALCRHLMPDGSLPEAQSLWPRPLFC
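qHTS format. ASM enzyme prepared from human placenta hydrolyses the fluorogenic substrate HMU-PC0 (9 uM final) over 60 min at 37 °C after a 10 min compound preincubation.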
TGFb inhibitor: TGF-b pathway inhibition; HepG2 CAGA-GFP TGF-b/SMAD3 reporter, GFP fluorescence, 18 h; TGF-beta stimulated, 500 pg/mL final; AID 588855; Potency, µM (titrated, usually from 46.1 µM), usual class: inhibitors; actives 1.2% (n = 410,000); also: nearly all actives have a fitted effect of over 65% in size
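First, reporter cells (HEPG2 CAGA-GFP) rested 2 h at 37 degrees C. Next, compounds were pinned in and TGF-beta added to 500 pg/mL final. After 18 h, GFP was imaged per cell and summed per well.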
TDP1 cell noCPT: qHTS for Inhibitors of human tyrosyl-DNA phosphodiesterase 1 (TDP1): qHTS in cells in absence of CPT | DT40 Tdp1-/- hTDP1 cells, no CPT, ATP luminescence, 48 h | Potency, µM (series often up to 46.2 µM), most hits filed as inhibitors | actives 15% (n = 420,000) | AID 686978, 2013; also: nearly all actives have a fitted effect of over 55% in size
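Growth of hTDP1-complemented DT40 Tdp1-knockout cells is measured by ATP luminescence after at least 48 hr compound exposure at 37 °C, with DMSO substituting for the 20 nM CPT used in the parallel screen.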
A number is an active result; n = inactive; u = inconclusive; x = not tested or not shown; [ ] = remark or other dose. Unless noted, calls follow the shape of the dose curve; as a rule, active = well fitted curve in the direction sought with a large enough effect; inconclusive = small, poorly fitted or top-dose-only effect, or another doubt; inactive = no such curve, though single readings can be large; an effect the other way counts as inactive or inconclusive.

SMILES	IL-1B inflam inh	HepG2 tox	DT40 TDP1 CPT	ASM inhibitor	TGFb inhibitor	TDP1 cell noCPT
O=C(N/N=C/c1ccc(OCc2ccccc2)cc1)c1ccco1	n	n	u	n	n	u
Cc1ccc(-n2c3nc(=O)[nH]c(=O)c-3cc3c(C)nn(-c4ccccc4)c32)cc1C	x	n	n	x	n	n
O=C(NC1CCc2ccccc21)c1cc(COc2cncc(Cl)c2)on1 (stereo unspecified)	-61.8	n	9.2µM	n	n	u
O=C(NC(=O)c1csnn1)Nc1ccccc1Cl	n	n	n	n	n	n
COc1cc(OC)c(NS(=O)(=O)c2c(C(=O)N3CCCCCC3)c(C)n(C)c2C)cc1Cl	x	n	u	x	n	21µM
CCCCN(CCCC)S(=O)(=O)c1ccc(NC(=O)c2c(-c3ccccc3)noc2C)cc1	x	n	20.6µM	x	u	29.1µM
C1=C(c2ccc(-c3ccccc3)cc2)Nc2ncnn2C1c1ccco1 (stereo unspecified)	n	n	21µM	n	n	16µM
COc1ccccc1N1CCN(S(=O)(=O)c2ccc3c(c2)CC(C)N3C(C)=O)CC1 (stereo unspecified)	n	n	u	n	n	u
Cc1ccc(O)c(-c2ccnc3cc(-c4ccc(Cl)cc4)nn23)c1	x	n	n	x	n	u
O=C(N1CCOCC1)N1CCN(S(=O)(=O)c2ccc(Cl)cc2)CC1	n	n	n	n	n	n
CCCCCn1c(=O)[nH]c2cc(C(=O)N3CCN(c4ccc(OC)cc4)CC3)ccc2c1=O	x	n	9.2µM	x	u	18.4µM
COc1ccc(C(C)=O)cc1CC(=O)NCCCn1ccnc1	n	n	n	n	n	n
COc1cc(OC)c(OC)cc1/C=N/n1c(COc2ccccc2)n[nH]c1=S	n	n	n	n	n	n
Fc1ccc(NC(=S)Nc2cccc(Cl)c2)cc1	n	n	u	n	n	u
CCOC(=O)CNS(=O)(=O)c1cc(-c2nnc(Nc3ccc4c(c3)OCO4)c3ccccc23)ccc1C	-102.1	n	u	x	u	u
Cc1ccccc1Oc1nc2c(C)cccn2c(=O)c1/C=C(\C#N)C(=O)NC1CCS(=O)(=O)C1 (stereo unspecified)	-96.7	6.31µM	11.6µM	n	u	20.6µM
Cc1oc(-c2ccc(C(=O)NCCC(C)C)cc2)nc1CN1CCc2ccccc21	x	n	x	x	n	x
Nc1nc(=S)c2ncn(C3CCCCC3)c2[nH]1	n	n	n	n	n	n
COc1ccccc1OC(C)C(=O)NCC1(N2CCOCC2)CCCCC1 (stereo unspecified)	x	n	23µM	x	n	18µM
O=C(C1CCCCC1)N1CCN(c2ccnc3cc(Cl)ccc23)CC1	u	n	10.3µM	n	n	11.6µM
COc1cc(NC(=O)c2ccc(C)cc2C)ccc1NC(=O)c1cccs1	-63	n	n	n	n	n
Brc1cccc(CNc2nc3ccccc3n2CCN2CCCCC2)c1	n	n	u	n	u	u
Cc1ccc(C(=O)Nc2ccc3c(c2)N(C)C(=O)c2ccccc2S3)cc1F	x	n	1µM	x	u	0.82µM
O=C(CSc1ncnc2sc3c(c12)CCC3)NCC1CCCO1 (stereo unspecified)	n	n	n	n	n	n
Cc1ccc(Cl)cc1NC(=O)c1ccc(NC(=O)N2CCSc3ncccc32)cc1	x	n	u	x	n	20.6µM
SMILES	IL-1B inflam inh	HepG2 tox	DT40 TDP1 CPT	ASM inhibitor	TGFb inhibitor	TDP1 cell noCPT
COc1ccc(CCNC(=O)Cn2cccc2C(=O)c2ccccc2)cc1OC	n	n	n	n	n	n
O=C(COc1ccc2c3c(c(=O)oc2c1)CCCC3)N1CCN(c2ccc(F)cc2)CC1	n	n	23µM	n	n	u
COc1ccc(C(=O)c2[nH]c(N)c(C(=O)NCCc3c[nH]c4ccccc34)c2-c2ccc(OC)c(OC)c2)cc1	u	x	16.4µM	x	x	8.2µM
NS(=O)(=O)c1ccc(CCN2C(=O)/C(=C\c3ccc(Cl)cc3)SC2=S)cc1	-85	n	6.5µM	n	n	6.5µM
Fc1ccc(Nc2nc(N3CCOCC3)c3ccccc3n2)cc1	-78	n	u	n	u	23µM
CC1(C)CC(/C=C/c2ccccc2)=Nc2ccccc2N1	-62	n	18µM	n	u	21µM
CS(=O)(=O)N(CC(=O)Nc1ccccc1F)C1CCCCC1	n	n	n	n	n	n
Cc1noc(C)c1-c1ccc(C(=O)Nc2ccccc2)c2occc12	n	n	26µM	x	n	u
Clc1cccc(-c2ccc3nccn3c2)c1Cl	n	n	u	x	n	u

Assay outcomes deposited in PubChem by National Center for Advancing Translational Sciences (NCATS).
